Data from the supplement of paper PMC10849652.
About 7,900 targets were measured; listed, in parts, are those with a hit and a random draw of the rest. About 0.6% of all pairs of compound and target were hits. Values without a mark were called inactive.

compound: c1cn2cc(-c3ccc4cn[nH]c4c3)nc(Nc3ccc(N4CCOCC4)cc3)c2n1 [entospletinib]; assay: log2 fold change, soluble protein after heating vs DMSO (PISA); higher = thermal stabilisation; K562 cells, 10 uM, 30 min; active = over 0.2 and 3.5 SD of the protein, either way, in both replicates (recomputed)
Method in brief: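 K562 cells at 2×10^6 cells/mL were treated for 30 min with 10 μM compound, and aliquots were heated for 3 min over 48°C-58°C before pooling. Extraction used PBS with 0.5% NP-40 at 4°C, and soluble protein was the supernatant after 21,000xg for 90 min, measured by TMTpro 16plex LC-MS/MS with channel sums equalised. Thermal stability values, relative to control samples and from duplicates, are log2 fold changes.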

Chain of UniProt Q13573 (Q13573 whole entry, looked up): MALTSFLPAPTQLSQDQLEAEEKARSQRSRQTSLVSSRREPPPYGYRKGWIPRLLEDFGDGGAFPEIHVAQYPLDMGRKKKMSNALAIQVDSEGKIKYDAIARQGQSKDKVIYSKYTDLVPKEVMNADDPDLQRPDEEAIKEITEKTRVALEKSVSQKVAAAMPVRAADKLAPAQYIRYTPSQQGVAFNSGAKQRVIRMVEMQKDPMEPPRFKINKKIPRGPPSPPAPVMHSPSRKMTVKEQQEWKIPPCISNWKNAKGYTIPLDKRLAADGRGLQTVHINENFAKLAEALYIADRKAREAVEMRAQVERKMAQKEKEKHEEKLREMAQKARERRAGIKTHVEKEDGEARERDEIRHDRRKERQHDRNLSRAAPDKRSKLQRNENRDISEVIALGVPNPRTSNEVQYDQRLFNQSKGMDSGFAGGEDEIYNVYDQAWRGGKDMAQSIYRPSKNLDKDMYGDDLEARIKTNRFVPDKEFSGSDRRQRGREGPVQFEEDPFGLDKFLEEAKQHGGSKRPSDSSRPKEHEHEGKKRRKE
Chain of UniProt Q9NZ01 (Q9NZ01 whole entry, looked up): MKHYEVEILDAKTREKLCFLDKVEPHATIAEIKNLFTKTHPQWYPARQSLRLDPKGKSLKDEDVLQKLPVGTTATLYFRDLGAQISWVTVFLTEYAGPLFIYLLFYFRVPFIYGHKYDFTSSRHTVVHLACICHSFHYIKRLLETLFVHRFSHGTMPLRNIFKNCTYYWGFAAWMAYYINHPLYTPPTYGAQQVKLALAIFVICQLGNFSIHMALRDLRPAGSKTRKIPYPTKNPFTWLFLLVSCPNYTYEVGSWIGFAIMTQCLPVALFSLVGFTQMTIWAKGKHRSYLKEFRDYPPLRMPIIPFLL
Chain of UniProt O00193 (O00193 whole entry, looked up): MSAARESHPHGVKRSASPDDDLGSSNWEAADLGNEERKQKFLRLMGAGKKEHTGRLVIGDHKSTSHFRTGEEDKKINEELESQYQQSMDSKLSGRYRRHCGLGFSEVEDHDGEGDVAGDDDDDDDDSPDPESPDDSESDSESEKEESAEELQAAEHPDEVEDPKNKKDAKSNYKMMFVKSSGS
Chain of UniProt Q9UMY4 (Q9UMY4 whole entry, looked up): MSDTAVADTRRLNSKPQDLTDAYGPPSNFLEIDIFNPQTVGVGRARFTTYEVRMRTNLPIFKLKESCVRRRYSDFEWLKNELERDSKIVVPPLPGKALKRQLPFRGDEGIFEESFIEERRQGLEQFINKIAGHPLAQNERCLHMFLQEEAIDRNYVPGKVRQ
Chain of UniProt P04920 (P04920 whole entry, looked up): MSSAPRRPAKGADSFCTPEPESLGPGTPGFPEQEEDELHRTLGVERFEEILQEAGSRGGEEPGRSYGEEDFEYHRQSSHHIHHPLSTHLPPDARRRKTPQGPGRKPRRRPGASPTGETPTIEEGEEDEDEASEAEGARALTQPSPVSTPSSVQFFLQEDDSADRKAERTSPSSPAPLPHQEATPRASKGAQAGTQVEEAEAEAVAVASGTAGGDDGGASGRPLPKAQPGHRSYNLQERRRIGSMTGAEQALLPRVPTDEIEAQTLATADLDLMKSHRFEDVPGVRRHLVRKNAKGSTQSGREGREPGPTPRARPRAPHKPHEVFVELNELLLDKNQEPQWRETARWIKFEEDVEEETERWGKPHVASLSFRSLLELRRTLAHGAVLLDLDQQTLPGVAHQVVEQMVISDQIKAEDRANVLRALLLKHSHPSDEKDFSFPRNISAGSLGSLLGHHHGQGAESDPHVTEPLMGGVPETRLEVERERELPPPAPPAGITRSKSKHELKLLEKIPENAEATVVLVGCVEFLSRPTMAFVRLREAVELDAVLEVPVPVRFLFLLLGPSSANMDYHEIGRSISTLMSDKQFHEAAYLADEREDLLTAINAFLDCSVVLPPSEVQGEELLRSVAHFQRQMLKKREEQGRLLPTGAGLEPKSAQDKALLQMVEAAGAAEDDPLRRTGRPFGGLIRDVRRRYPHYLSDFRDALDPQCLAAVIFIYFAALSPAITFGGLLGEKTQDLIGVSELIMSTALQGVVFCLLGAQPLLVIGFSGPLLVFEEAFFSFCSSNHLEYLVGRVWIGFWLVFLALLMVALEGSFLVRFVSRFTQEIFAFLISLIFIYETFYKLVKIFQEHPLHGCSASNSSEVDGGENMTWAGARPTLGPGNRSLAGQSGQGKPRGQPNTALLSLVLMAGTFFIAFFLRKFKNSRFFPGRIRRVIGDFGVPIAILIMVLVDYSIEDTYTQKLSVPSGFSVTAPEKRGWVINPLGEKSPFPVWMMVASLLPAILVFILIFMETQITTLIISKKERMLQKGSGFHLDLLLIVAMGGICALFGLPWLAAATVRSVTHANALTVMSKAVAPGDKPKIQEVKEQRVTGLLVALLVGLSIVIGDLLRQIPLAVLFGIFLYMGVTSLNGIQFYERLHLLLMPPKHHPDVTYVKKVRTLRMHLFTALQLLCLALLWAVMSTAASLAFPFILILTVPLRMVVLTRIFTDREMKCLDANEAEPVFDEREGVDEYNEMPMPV
Chain of UniProt P51532 (P51532 whole entry, looked up): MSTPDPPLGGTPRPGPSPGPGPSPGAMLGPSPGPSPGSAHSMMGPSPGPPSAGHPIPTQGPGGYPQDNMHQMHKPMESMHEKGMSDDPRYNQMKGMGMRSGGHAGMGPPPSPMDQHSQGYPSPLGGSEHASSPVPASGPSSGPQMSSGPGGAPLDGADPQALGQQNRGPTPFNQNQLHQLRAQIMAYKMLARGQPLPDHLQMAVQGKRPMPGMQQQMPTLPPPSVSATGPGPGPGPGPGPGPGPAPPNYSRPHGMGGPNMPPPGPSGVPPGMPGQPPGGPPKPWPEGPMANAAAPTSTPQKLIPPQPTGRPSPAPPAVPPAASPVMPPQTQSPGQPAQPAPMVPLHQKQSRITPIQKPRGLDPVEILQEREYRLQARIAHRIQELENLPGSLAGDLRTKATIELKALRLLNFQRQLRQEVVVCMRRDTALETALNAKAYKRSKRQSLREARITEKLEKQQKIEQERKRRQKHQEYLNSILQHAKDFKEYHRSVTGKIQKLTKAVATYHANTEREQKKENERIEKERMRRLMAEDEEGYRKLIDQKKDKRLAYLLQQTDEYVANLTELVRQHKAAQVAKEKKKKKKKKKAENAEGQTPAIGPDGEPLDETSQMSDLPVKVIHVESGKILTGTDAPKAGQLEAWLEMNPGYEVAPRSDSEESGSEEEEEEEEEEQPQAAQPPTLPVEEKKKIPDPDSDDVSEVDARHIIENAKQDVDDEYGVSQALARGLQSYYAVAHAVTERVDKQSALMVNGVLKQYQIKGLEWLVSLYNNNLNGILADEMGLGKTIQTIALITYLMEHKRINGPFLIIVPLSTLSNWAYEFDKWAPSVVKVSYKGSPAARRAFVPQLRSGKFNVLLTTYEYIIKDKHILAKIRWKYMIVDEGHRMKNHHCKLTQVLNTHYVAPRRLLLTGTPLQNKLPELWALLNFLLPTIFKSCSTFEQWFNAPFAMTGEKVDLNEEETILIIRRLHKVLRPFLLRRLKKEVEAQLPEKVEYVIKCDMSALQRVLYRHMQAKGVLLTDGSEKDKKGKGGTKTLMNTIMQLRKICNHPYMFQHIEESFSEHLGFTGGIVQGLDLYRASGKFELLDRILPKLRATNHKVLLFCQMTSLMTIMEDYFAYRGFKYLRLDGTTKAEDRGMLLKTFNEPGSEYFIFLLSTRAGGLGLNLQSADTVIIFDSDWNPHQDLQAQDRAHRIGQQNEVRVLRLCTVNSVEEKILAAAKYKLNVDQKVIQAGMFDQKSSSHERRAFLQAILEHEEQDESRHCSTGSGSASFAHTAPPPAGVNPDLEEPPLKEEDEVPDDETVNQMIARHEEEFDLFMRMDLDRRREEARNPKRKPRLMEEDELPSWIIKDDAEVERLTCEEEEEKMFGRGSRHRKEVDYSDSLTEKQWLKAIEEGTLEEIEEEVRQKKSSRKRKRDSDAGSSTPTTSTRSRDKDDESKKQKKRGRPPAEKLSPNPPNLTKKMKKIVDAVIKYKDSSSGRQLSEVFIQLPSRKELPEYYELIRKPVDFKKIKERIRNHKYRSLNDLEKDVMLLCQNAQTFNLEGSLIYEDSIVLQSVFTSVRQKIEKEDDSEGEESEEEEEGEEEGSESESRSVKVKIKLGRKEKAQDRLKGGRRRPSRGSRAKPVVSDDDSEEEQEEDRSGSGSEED
Chain of UniProt Q9NS93 (Q9NS93 whole entry, looked up): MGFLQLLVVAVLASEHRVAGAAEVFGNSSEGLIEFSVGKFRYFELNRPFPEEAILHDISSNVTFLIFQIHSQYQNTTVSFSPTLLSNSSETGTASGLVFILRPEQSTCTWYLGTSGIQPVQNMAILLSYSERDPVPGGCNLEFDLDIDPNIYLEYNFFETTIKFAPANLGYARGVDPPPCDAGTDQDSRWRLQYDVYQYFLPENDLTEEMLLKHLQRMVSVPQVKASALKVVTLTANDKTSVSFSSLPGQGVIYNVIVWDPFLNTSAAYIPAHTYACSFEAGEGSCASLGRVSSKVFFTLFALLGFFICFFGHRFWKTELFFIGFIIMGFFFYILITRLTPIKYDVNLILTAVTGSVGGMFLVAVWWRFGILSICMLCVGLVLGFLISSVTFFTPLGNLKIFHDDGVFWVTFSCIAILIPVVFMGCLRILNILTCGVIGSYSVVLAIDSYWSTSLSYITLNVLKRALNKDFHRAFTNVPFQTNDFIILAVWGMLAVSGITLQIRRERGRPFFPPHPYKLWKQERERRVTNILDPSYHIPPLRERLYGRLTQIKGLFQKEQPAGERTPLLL
Chain of UniProt P62318 (P62318 whole entry, looked up): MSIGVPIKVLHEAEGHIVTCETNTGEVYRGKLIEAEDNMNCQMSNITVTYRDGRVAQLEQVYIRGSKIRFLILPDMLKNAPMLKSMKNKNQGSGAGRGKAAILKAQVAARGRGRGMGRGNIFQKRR
Chain of UniProt P62072 (P62072 whole entry, looked up): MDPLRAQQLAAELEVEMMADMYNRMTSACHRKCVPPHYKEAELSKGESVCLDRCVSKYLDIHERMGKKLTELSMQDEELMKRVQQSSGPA
Chain of UniProt Q9H4I9 (Q9H4I9 whole entry, looked up): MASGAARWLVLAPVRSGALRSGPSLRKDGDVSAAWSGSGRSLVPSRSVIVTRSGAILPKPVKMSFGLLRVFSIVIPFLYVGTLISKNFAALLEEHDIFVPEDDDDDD

| Target | log2 fold change |
| --- | --- |
| TFB2M (UniProt Q9H5Q4) | -0.011 |
| SNW1 (UniProt Q13573) | 0.087 |
| SSBP4 (UniProt Q9BWG4) | 0.119 |
| SPINDOC (UniProt Q9BUA3) | 0.018 |
| SRFBP1 (UniProt Q8NEF9) | -0.082 |
| TIMM29 (UniProt Q9BSF4) | 0.033 |
| SLC25A4 (UniProt P12235) | -0.009 |
| TARBP1 (UniProt Q13395) | 0.043 |
| TAX1BP1 (UniProt Q86VP1) | 0.029 |
| STIM1 (UniProt Q13586) | 0.003 |
| SNX5 (UniProt Q9Y5X3) | -0.002 |
| TIMM10 (UniProt P62072) | 0.009 |
| SLC44A2 isoform 2 (UniProt Q8IWA5) | -0.085 |
| SUMO1 (UniProt P63165) | 0.038 |
| TMBIM6 isoform 2 (UniProt P55061) | -0.038 |
| SRSF2 (UniProt Q01130) | 0.071 |
| TECR (UniProt Q9NZ01) | -0.018 |
| SLC39A11 (UniProt Q8N1S5) | -0.458 (active) |

| Target | log2 fold change |
| --- | --- |
| TAOK3 (UniProt Q9H2K8) | -0.016 |
| SNX12 isoform 1 (UniProt Q9UMY4) | -0.005 |
| SMARCA4 (UniProt P51532) | 0.097 |
| SPAST (UniProt Q9UBP0) | 0 |
| THRAP3 (UniProt Q9Y2W1) | 0.09 |
| SPG11 (UniProt Q96JI7) | 0.185 |
| SRCAP (UniProt Q6ZRS2) | 0.029 |
| THYN1 (UniProt Q9P016) | 0.011 |
| SURF2 (UniProt Q15527) | 0.047 |
| SLC27A4 (UniProt Q6P1M0) | -0.027 |
| SMDT1 (UniProt Q9H4I9) | 0.01 |
| TM7SF3 (UniProt Q9NS93) | -0.081 |
| TAOK1 (UniProt Q7L7X3) | -0.009 |
| SMAP (UniProt O00193) | 0.07 |
| SNRPD3 (UniProt P62318) | 0.01 |
| SPTBN4 (UniProt Q9H254) | 0 |
| SLC4A2 (UniProt P04920) | 0.028 |
